target: Cytochrome P450 3A4 (Homo sapiens) (UniProt P08684); assay: qHTS Assay for Activators of Cytochrome P450 3A4 (AID 885); settings: recombinant CYP3A4, Luciferin-PPXE luminescence, 60 min; series mostly up to 57.1 µM; activity change, positive = activation: at the top concentration; further: nearly all actives have a fitted effect of over 65% in size
Method in brief: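 Steps: enzyme/substrate mix dispensed; compound added, 10 min RT; NADPH regeneration solution added, 60 min RT; luciferin detection buffer stops reaction; 20 min later luminescence measured.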

Cytochrome P450 3A4 (Homo sapiens), sequence (P08684 whole entry, looked up): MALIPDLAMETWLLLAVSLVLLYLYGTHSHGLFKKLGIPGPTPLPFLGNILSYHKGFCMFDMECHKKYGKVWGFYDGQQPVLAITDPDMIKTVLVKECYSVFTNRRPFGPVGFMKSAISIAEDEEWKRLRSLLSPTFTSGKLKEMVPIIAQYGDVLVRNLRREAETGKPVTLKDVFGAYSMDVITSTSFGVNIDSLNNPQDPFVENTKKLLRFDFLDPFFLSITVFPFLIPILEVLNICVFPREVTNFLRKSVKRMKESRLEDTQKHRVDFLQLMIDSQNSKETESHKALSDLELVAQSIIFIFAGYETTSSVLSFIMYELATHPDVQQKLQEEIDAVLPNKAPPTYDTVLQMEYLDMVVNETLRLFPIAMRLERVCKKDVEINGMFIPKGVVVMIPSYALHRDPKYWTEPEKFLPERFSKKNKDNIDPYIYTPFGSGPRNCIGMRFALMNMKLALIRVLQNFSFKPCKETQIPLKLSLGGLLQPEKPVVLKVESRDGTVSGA

Activity change, positive = activation, inactive:
COC(=O)[C@H]1C[C@@H]2CC[C@@H](O)C[C@@H]2N1Cc1c(F)cccc1Cl -70%
CN1C[C@@H]2C(c3ccc(Cl)nc3)C3(c4ccccc4)CC2(C3)[C@H]1c1ccccc1 (stereo not given in full) -74%
CO[C@H]1COC(=O)[C@H](C)NC(=O)C/C=C\[C@@H](C)[C@@H](NS(=O)(=O)c2ccc(C)cc2)COC(=O)C/C=C\[C@@H]1C -80.3% [at 11.4 µM]
CC(Cc1ccccc1)C(=O)NCCc1c[nH]c2ccccc12 (stereo not given) -102%
COC(=O)[C@@H]1C[C@@H]2CC[C@@H](O)C[C@@H]2N1CC1CCCCC1 -85%
CCC1=C2CC[C@H]3C(=O)N(CC(=O)OC)C(=O)[C@H]3[C@H]2[C@@]2(C)C(=NCCc3c[nH]c4ccccc34)OC(=O)N2C1=O -103%
COC(=O)c1ccc(C(/C=C/[C@@H](C)C(=O)NCCc2c[nH]c3ccccc23)NC(=O)OCc2ccccc2)cc1 (stereo not given in full) -85.6%
CCC1=C2CC[C@H]3C(=O)NC(=O)[C@H]3[C@H]2[C@@]2(Cc3ccccc3)C(=NCc3ccccc3)OC(=O)N2C1=O -87.7%
CCC1=C(OC(=O)N(CC)CC)N2C(=O)OC(=NCCOC)[C@]2(Cc2ccccc2)[C@H]2C1=CC[C@H]1C(=O)N(CC(=O)OC)C(=O)[C@H]12 -86.2%
Cn1c(=O)c(C(=O)COC(=O)c2cc(C(F)(F)F)nc3c(C(F)(F)F)cccc23)c(N)n(CC2CC2)c1=O -74.5%
c1ccc(C2[C@H]3CN(Cc4cccnc4)[C@H](c4ccccc4)C34CC2(c2ccccc2)C4)cc1 (stereo not given in full) -63.5%
CCCCCCN(C(=O)CCCCCN1C(=O)NC(c2ccc(-c3ccccc3)cc2)C(C(=O)OCc2ccccc2)=C1C)C(C(=O)NCCCC)c1ccc(O)cc1 (stereo not given) -67.4%
COc1c(O)c(O)cc2c1oc1c3cc(C)ccc3oc(=O)c21 -74.9%
COC(=O)N1CC=CC1(C)C(=O)NCc1cc(F)cc(C(F)(F)F)c1 (stereo not given) -65.2%
CC(C)=CCC/C(C)=C/CO/N=C1/C[C@@H](O)[C@@H](O)[C@@H]2[C@@H]3C(=O)N(Cc4ccc5c(c4)OCO5)C(=O)[C@H]3CC[C@@H]12 -86.9% [at 11.4 µM]
CCC1=C2CC[C@H]3C(=O)N(C)C(=O)[C@H]3[C@H]2[C@@]2(Cc3ccccc3)C(=NCC3CC3)OC(=O)N2C1=O -81.8%
CCC1=C2CC[C@H]3C(=O)N(CC(=O)OC)C(=O)[C@H]3[C@H]2[C@@]2(Cc3ccccc3)C(=NCCOC)OC(=O)N2C1=O -69.5%
O=C1[C@H]2[C@H]3[C@H](O)[C@H](O)C/C(=N/OC[C@@H](O)COCc4ccco4)[C@@H]3CC[C@@H]2C(=O)N1Cc1ccc2c(c1)OCO2 -99.9% [at 11.4 µM]
CCC1=C(OC(=O)N(CC)CC)N2C(=O)OC(=NCCc3c[nH]c4ccccc34)[C@]2(Cc2ccccc2)[C@H]2C1=CC[C@H]1C(=O)N(CC)C(=O)[C@H]12 -93.8%
CCC1=C2CC[C@H]3C(=O)N(c4ccccc4)C(=O)[C@H]3[C@H]2[C@@]2(Cc3ccccc3)C(=NCCOC)OC(=O)N2C1=O -73.5%
COC(=O)C/C=C\[C@@H](C)[C@@H](/C=N\OC[C@@H]1O[C@H](c2ccccc2)C=C[C@@H]1Oc1ccc(OC)cc1)OC -96.1% [at 11.4 µM]
CCC1=C(OC(=O)N(CC)CC)N2C(=O)OC(=NCC3CC3)[C@]2(Cc2ccccc2)[C@H]2C1=CC[C@H]1C(=O)N(c3ccccc3)C(=O)[C@H]12 -88.7%
CCC1=C(OC(=O)N(CC)CC)N2C(=O)OC(=NCC3CC3)[C@]2(Cc2ccccc2)[C@H]2C1=CC[C@H]1C(=O)N(CC)C(=O)[C@H]12 -113%
CCC1=C(OC(=O)N(CC)CC)N2C(=O)OC(=NCC(=O)OC)[C@]2(C)[C@H]2C1=CC[C@H]1C(=O)NC(=O)[C@H]12 -88.5%
O=C(N/N=C1/C[C@@H](O)[C@@H](O)[C@@H]2[C@@H]3C(=O)N(Cc4ccc5c(c4)OCO5)C(=O)[C@H]3CC[C@@H]12)OCc1ccccc1 -74.6% [at 11.4 µM]
COc1cccc([C@H]2Oc3ccc(OC)cc3/C(=N\OC[C@@H](O)[C@@H]3O[C@@H]4OC(C)(C)O[C@@H]4[C@H]3O)[C@@H]2O)c1 -69.8% [at 11.4 µM]
CCC1=C2CC[C@H]3C(=O)N(CC)C(=O)[C@H]3[C@H]2[C@@]2(Cc3ccccc3)C(=NCc3ccccc3)OC(=O)N2C1=O -108%
COC(=O)[C@@H]1C[C@H]2CC[C@H](O)C[C@H]2N1Cc1ccccc1OC(=O)c1cccs1 -65.9%
CN1C[C@@H]2C(c3ccc(C(F)(F)F)cc3)C3(c4cccnc4)CC2(C3)[C@H]1c1ccccc1 (stereo not given in full) -75.2%
N#Cc1ccc(C23CC4(C2)[C@H](CN(Cc2cccnc2)[C@@H]4c2ccccc2)C3c2ccccc2)cc1 (stereo not given in full) -115%

Source: PubChem BioAssay (NCATS)
